Assay results: PubChem BioAssay AID504937 (National Center for Advancing Translational Sciences (NCATS), 2011)
Screen size: about 340,000 compounds; about 20 (0.006%) were called active. The entries come from a sample that favours actives as a whole. Values without a mark were called inactive. Calls come from the whole dose curve; as a rule, active = well fitted inhibition curve with a large enough effect; inconclusive = small, poorly fitted or top-dose-only effect; inactive = no such curve, though single readings can be large or run the other way.

Biological target: Sphingomyelin phosphodiesterase (Homo sapiens) (UniProt P17405)
Sequence (P17405 47-631 limits assumed): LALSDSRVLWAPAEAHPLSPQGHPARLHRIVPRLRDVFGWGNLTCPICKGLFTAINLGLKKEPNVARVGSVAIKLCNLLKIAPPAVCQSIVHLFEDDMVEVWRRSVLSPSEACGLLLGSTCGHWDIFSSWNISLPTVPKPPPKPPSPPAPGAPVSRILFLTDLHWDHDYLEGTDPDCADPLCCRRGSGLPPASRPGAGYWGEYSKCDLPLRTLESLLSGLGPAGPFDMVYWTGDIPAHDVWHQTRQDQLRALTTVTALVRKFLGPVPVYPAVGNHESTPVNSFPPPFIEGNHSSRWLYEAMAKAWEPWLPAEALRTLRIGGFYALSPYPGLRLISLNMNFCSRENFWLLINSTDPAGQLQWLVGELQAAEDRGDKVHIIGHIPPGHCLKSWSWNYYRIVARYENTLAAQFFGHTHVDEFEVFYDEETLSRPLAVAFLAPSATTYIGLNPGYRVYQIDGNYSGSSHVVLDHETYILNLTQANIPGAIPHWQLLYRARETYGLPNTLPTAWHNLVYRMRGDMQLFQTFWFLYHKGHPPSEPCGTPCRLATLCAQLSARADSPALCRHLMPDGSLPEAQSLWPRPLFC
Assay: Inhibitors of Secretory Acid Sphingomyelinase (S-ASM): qHTS
Settings: placental ASM, HMU-PC fluorogenic substrate, 60 min; series mostly up to 57.5 µM; activity change, negative = inhibition: at the top concentration
Source text: Atherosclerosis is the underlying process for cardiovascular disease and thus is a major contributor to disease burden in the population. […] Thus, selective small molecule inhibitors of S-ASM should block LDL modification and reduce aortic LDL retention and may serve as new agents for the treatment of atherosclerosis. In a collaboration between National Heart, Lung, and Blood Institute and the NCGC a high-throughput amenable screen was developed to identify potent and selective small molecule inhibitors of S-ASM. This enzymatic, fluorescent screen uses an ASM enzyme preparation derived from human placenta and was tested against the NIH Molecular Libraries Small Molecule Repository (MLSMR). NIH Chemical Genomics Center [NCGC] NIH Molecular Libraries Probe Centers Network [MLPCN] MLPCN Grant: MH093173-01 Assay Submitter (PI): Alan Remaley, National Heart, Lung, and Blood Institute and Wei Zhen, NIH Chemical Genomics Center
Two microliters of ASM enzyme (1:150 dilution from stock) are dispensed in 1536-well plate. 23 nL of compound and control are pinned into assay plate using the Kalypsys pintool. The plates are then incubated for 10 minutes at ambient room temperature. Then, 2 uL of the flurogenic substrate, HMU-PC0, (9 uM final) are added to the plate. An incubation for 60 minutes takes place at 37 masculineC. After that, 4 uL of stop solution is added to raise the pH to 10 to end the kinetic reaction. Plate is read on ViewLux, with detection set at Ex = 386 (10) nm and Em = 447 (10) nm.
Potency is the fitted concentration of half-maximal effect.

Compound	activity change, negative = inhibition	Potency
Cn1c(=O)c2c(n(Cc3ccccc3)c1=O)NC(=O)C2CC(=O)N1CCc2ccccc2C1 (configuration not stated)	11%	–
O=S(=O)(NCCCN1CCOCC1)c1ccc(F)c(Cl)c1	3.19%	–
O=C(CSc1nnnn1-c1ccc(O)cc1)c1ccc(F)cc1	0.0285%	–
CCOC(=O)c1cc(S(=O)(=O)NCCc2ccc(OC)c(OC)c2)cn1C	0.167%	–
Cn1c(=O)n(C)c(=O)n(CC(=O)N2CCCCC2)c1=O	-0.0512%	–
CC(C)[C@H](NC(=O)Nc1ccc(S(N)(=O)=O)cc1)C(=O)O	2.71%	–
COCc1c(C(=O)N/N=C(\C)c2ccncc2)nnn1-c1nonc1N	2.13%	–
COc1ccc2c(C)c(CCC(=O)NC3CC3)c(=O)oc2c1C	-0.686%	–
COc1cccc(-n2c(=S)sc3c(=O)n(-c4ccccc4C)c(SCC(=O)O)nc32)c1	6.43%	–
COC(=O)c1c(C(=O)OC)c2n(c1C)CCS2	2.14%	–
CC(=O)OCC1(O)CC23CCC4c5ccoc5CCC4(C)C2CCC1C3 (configuration not stated)	-4.39%	–
CC1(C)CC(=O)C=C(c2cccc3c2Oc2ccccc2S3)C1	-13.8%	–
Cc1cc(C)cc(NC(=O)N(C)Cc2ccccc2)c1	-5.09%	–
CCCCCCNCCn1cnc2c(N)ncnc21	3.85%	–
CCOc1ccc(NC(=O)CN(C)CC(=O)Nc2cccc(Cl)c2C)cc1OCC	-1.93%	–
COCCN1C(=O)C(=O)/C(=C(/O)c2ccc(S(=O)(=O)N3CCCCC3)cc2)C1c1ccc(OC)c(OC)c1 (configuration not stated)	-3.13%	–
COC(=O)c1ccccc1NC(=O)CSc1nc2c(c(=O)[nH]1)CCC2	-0.0256%	–
C=CCC(Nc1ccccc1)c1cccc(OC)c1OC (configuration not stated)	0.351%	–
Cc1ccc(S(=O)(=O)Nc2ccccc2CNc2c(C)n(C)n(-c3ccccc3)c2=O)cc1	-0.0525%	–
Cc1c(C(C)CCCO)oc(=O)c2c1Oc1c(C)c(C(C)C[C@@H](C)O)oc(=O)c1C2 (some centres not stated)	2.63%	–
O=C1CC[C@@H]2CC3(C[C@@H]4CCN1[C@H]24)Nc1cc([N+](=O)[O-])ccc1NC3=NC1CCCCC1 (some centres not stated)	-13.9%	–
COc1cccc(NC(=O)CSc2nnc(Cc3ccc(OC)c(OC)c3)o2)c1	-3.18%	–
Nc1cccc2c1C(=O)N(Cc1nnc(-c3ccccc3Br)o1)C2=O	340%	–
COCCn1c(SCC(=O)Nc2nc(C)cs2)nnc1C(C)C	3.44%	–
Cc1c(C)c2c(OCC(=O)N[C@@H](C(=O)O)c3ccccc3)cc3c(c2oc1=O)CCC(C)(C)O3	70.3%	–
O=C(O)CSCC(=O)Nc1ccc(C(F)(F)F)cc1	1.25%	–

Compound	activity change, negative = inhibition	Potency
CSCCC(NS(=O)(=O)c1ccc2c(c1)oc(=O)n2C)C(=O)NC1CCCc2ccccc21 (configuration not stated)	4.92%	–
O=C(CSc1nc2[nH]c(=O)[nH]c(=O)c2s1)Nc1cccc(F)c1	-2.4%	–
Cc1ccc(N(C(=O)c2snc(C(N)=O)c2N)C(C(=O)NCC2CCCO2)c2c[nH]c3ccccc23)cc1 (configuration not stated)	107%	–
COC(=O)c1cccc(C(=O)N2CCC(CCC(=O)NCc3ccc(F)cc3)CC2)c1	3.52%	–
COc1ccc(NC(=O)NN2CCN(C)CC2)c(OC)c1	-3.22%	–
COc1ccc(Nc2ncc(C(=O)N3CCN(c4ccccc4OC)CC3)c3ccccc23)cc1	-5.7%	–
Cc1cc(C)n(-c2nnc(C)n2NC(=O)c2cccc(Cl)c2)n1	2.43%	–
COc1ccc(Cc2nnc(SCC(=O)N(c3ccccc3)C(C)C)n(N)c2=O)cc1	-1.08%	–
O=C(/C=C/c1cccc([N+](=O)[O-])c1)OCC(=O)N1CCOCC1	8.57%	–
CC(=O)N1c2ccc(S(=O)(=O)N(C)CC(=O)N(C)Cc3ccccc3)cc2CC1C (configuration not stated)	-1.44%	–
CCN(CC)S(=O)(=O)c1ccc(N2CC(C(=O)NCc3cccnc3)CC2=O)cc1 (configuration not stated)	2.74%	–
FC(F)(F)c1ccc2c3n(nc2c1)CCN=C3c1ccc(Cl)cc1	-3.7%	–
Cc1ccc(S(=O)(=O)NC(=O)c2cccc(C)c2)cc1	2.72%	–
Nc1ccccc1C(=O)NC1CCCCNC1=O (configuration not stated)	13.5%	–
Cc1cccc(NC(=S)NCCc2ccc(F)cc2)c1C	0.269%	–
O=C(NNS(=O)(=O)c1ccc(F)cc1)C1CCCCC1	-0.201%	–
O=C(NCC1CCCO1)C1CCN(C2CCN(C(=O)C3CCCCC3)CC2)CC1 (configuration not stated)	1.41%	–
CCn1c(O)c2ccc(C(=O)N=NC(=O)c3cccnc3)cc2c1O	-1.65%	–
O=C(Cn1cc(/C=N/NC(=O)c2cccc(C(F)(F)F)c2)c2ccccc21)Nc1ccc(F)cc1	2.03%	–
CSCCC(NC(=O)c1ccccc1)C(=O)N1CCN(Cc2ccc(Cl)cc2)CC1 (configuration not stated)	-1.3%	–
O=C1N[C@H](Cc2c[nH]c3ccccc23)COC(=O)[C@H](Cc2ccc(F)cc2)C/C=C\C[C@H]1CC(=O)N(CCO)Cc1ccccc1	-17.8%	–
Cc1cccc(NC(=O)Cn2cc(C(=O)c3ccco3)c3ccccc32)c1	-9.25%	–
COc1nc(OC)nc(N(C)CCO)n1	4.61%	–
NS(=O)(=O)c1ccc(NC(=S)NNC(=O)c2cccs2)cc1	1.24%	–
CSc1nc(C)nc(C2CC2)c1C#N	3.92%	–
O=C1COc2c1ccc(O)c2O	3.65%	–

Compound	activity change, negative = inhibition	Potency
O=C(NCc1cccs1)C(=O)NCC1OCCCN1S(=O)(=O)c1ccc(F)cc1 (configuration not stated)	3.48%	–
CCN(CC(=O)NCc1cccs1)C(=O)/C=C/c1ccc(C)cc1	-0.0187%	–
COC(=O)c1c(C)oc(C)c1S(=O)(=O)NCc1ccc(Cl)cc1	0.138%	–
COc1cccc(C(=O)CC(=O)C(=O)Nc2ccc([N+](=O)[O-])cc2C)c1	-7.33%	–
O=C(COc1ccc(F)cc1Br)NCC1COc2ccccc2O1 (configuration not stated)	2.18%	–
COc1cc2c(cc1OC)C(Cc1cc(OC)c(OC)cc1[N+](=O)[O-])=NCC2	-9.32%	–
CC(C)(C)C(=O)Nc1c(Br)c(C2CC2)nn1-c1ccccc1	-0.807%	–
Cc1cccc(OCC(=O)OCC(=O)Nc2ccc(Cl)cn2)c1	-3.52%	–
O=C(NCCCN1CCCC1=O)c1cccc(S(=O)(=O)NCc2ccccc2)c1	-0.664%	–
COc1ccc([C@H]2CC(=O)C=C(c3ccc(OC(F)(F)F)cc3)C2)cc1OC	-15.4%	–
Cc1cc(NC(=O)CSc2nc(=O)cc(N)n2-c2ccc(F)cc2)no1	3.93%	–
COc1cc(OC)cc(C(=O)Nc2nnc(SCC(=O)NCC3CCCO3)s2)c1 (configuration not stated)	-1.35%	–
COC(=O)C1=C(C(=O)OC)C2(OC1c1ccc(Br)cc1)C(=O)c1ccccc1C2=O (configuration not stated)	-0.0969%	–
O=C1/C(=C/c2ccc(F)cc2)SC(=S)N1NS(=O)(=O)c1ccccc1	-3.4%	–
Cc1cccc(OC(C)C(=O)N2CCc3ccccc3C2)c1 (configuration not stated)	4.94%	–
COC(=O)c1ccc(CN2CCCC(C(=O)Nc3cccc(-n4cnnn4)c3)C2)cc1 (configuration not stated)	0.0712%	–
COc1cc(/C=C2\SC(=S)N(Nc3ncc(C(F)(F)F)cc3Cl)C2=O)cc(OC)c1OC	–	28.2 µM (active)
Cc1cc(C)nc(SC2CCCCC2NS(=O)(=O)c2ccc(Cl)cc2)n1 (configuration not stated)	-1.81%	–
CC(=O)c1cccc(NC(=O)C2CCCN(S(=O)(=O)c3cccc4nonc34)C2)c1 (configuration not stated)	5.69%	–
CN(C)CCCNC(=O)c1cc(C(=O)Cc2ccc(Cl)cc2)c[nH]1	-1.05%	–
O=C(NCc1ccncc1)C1CCCN(S(=O)(=O)c2ccc(Br)cc2)C1 (configuration not stated)	4.64%	–
Cc1ccc2nc(SCC(=O)Nc3cccc4ccccc34)nc(=O)n2c1	-0.358%	–
COc1ccc(C(=O)N(C)CC(O)c2ccccc2)cc1OC1CCN(C(C)=O)CC1 (configuration not stated)	5.69%	–
COc1ccccc1N1CCC(N2CCN(CC(C)(C)C)C(CCO)C2)CC1 (configuration not stated)	3.32%	–
Cc1[nH]c2ccccc2c1SCC(=O)Nc1nccs1	-2.52%	–
COc1ccc(CN(CC(=O)NC2CCCC2)C(=O)CCC(=O)Nc2cc(C)on2)cc1	7.46%	–

Compound	activity change, negative = inhibition	Potency
CC(C)CN(C(=O)c1cccc(S(=O)(=O)N2CCCCC2)c1)C1CCS(=O)(=O)C1 (configuration not stated)	1.29%	–
CSCCC(NC(N)=O)C(=O)N(C)CC(=O)Nc1ccc(C)cc1 (configuration not stated)	2.8%	–
COc1ccccc1CCNS(=O)(=O)c1cc2c3c(c1)C(C)C(=O)N3CCC2 (configuration not stated)	4.58%	–
CCCn1nnc(NC(=O)COc2ccc(CC)cc2)n1	3.31%	–
CC/C(Cc1ccccc1)=N/NC(=O)CCn1nnc2ccccc21	-1.28%	–
CC1CCCCC1NC(=O)CCS(=O)(=O)c1cccc2nonc12 (configuration not stated)	-1.19%	–
O=C(NC1CCCC1)C(c1ccccn1)N(C(=O)c1csnn1)C1CCCC1 (configuration not stated)	1.68%	–
CC1C(=O)N2CCCc3cc(S(=O)(=O)NCc4ccc(F)cc4)cc1c32 (configuration not stated)	2.3%	–
Cc1cccc(-[n+]2c(-c3cccc(Br)c3)[nH]c3nc4ccccc4nc32)c1	53%	–
COc1ccccc1CCNC(=O)CSc1nnc2ccc(-c3cccnc3)nn12	-1.74%	–
O=[N+]([O-])c1ccc(S(=O)(=O)Nc2cccc(-c3ccc(N4CCCC4)nn3)c2)cc1	-3.91%	–
C=CCN1C(=O)c2ccc(C(=O)N3CCC(C(=O)OCC)CC3)cc2C1=O	-2.79%	–
CCOC(=O)C1=CN(Cc2ccc(Br)cc2)S(=O)(=O)N(C)C1C (configuration not stated)	-9.71%	–
COc1ccccc1NC(=O)CCC(=O)N1CC(C)Oc2ccc(C)cc21 (configuration not stated)	4.08%	–
N=C1C(=O)OCC1c1ccccc1NC(=O)CN1CCCCC1 (configuration not stated)	6.54%	–
CC(=O)Nc1nc2c(s1)C(=O)NCC(C)(C)C2	-2.53%	–
CN(c1ccc2nc3ccccc3c(=O)n2n1)C1CCCCC1	2.94%	–
COC(=O)c1sccc1-n1cccc1C(=O)C(=O)N1CCCCC1	-6.14%	–
COc1ccc(C(C(=O)NC2CCCCC2)N(C(=O)Cc2c[nH]c3ccccc23)c2ccccc2)cc1OC (configuration not stated)	-5.66%	–
CS(=O)(=O)N1CCc2cc(C(=O)Nc3ccccc3Br)ccc21	-1.09%	–
CS(=O)(=O)N1CCN(CC(=O)NC2CCCC2)CC1	-0.357%	–
Cc1ccc(N(C(=O)CNC(=O)c2ccco2)C(C(=O)NC2CCCC2)c2ccncc2)cc1 (configuration not stated)	-4.07%	–
Cc1ccc(C(=O)NCC(=O)NCc2cc(=O)n(C)c(=O)n2C)cc1	0.0892%	–
Cc1nn(Cc2ccc(C(=O)N3N=C(C(F)F)CC3(O)C(F)F)cc2)c(C)c1[N+](=O)[O-] (configuration not stated)	-1.95%	–
